# HTR2A ag = agonists of mouse serotonin 5-HT2A receptor (HTR2A) | P35363 | CHO-K1 mHTR2A beta-arrestin complementation, luminescence; percent of 30 µM serotonin response | activation, % at 7.6 µM | 0.66% of 360,000 active | AID 624169;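 active means activation above a run cutoff, the mean activation of all tested compounds plus 3 SD, cut at about 14% in these data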;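 further: 0% = plate median of compound wells and 100% = 30 µM serotonin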
# Target sequence (P35363 whole entry, looked up): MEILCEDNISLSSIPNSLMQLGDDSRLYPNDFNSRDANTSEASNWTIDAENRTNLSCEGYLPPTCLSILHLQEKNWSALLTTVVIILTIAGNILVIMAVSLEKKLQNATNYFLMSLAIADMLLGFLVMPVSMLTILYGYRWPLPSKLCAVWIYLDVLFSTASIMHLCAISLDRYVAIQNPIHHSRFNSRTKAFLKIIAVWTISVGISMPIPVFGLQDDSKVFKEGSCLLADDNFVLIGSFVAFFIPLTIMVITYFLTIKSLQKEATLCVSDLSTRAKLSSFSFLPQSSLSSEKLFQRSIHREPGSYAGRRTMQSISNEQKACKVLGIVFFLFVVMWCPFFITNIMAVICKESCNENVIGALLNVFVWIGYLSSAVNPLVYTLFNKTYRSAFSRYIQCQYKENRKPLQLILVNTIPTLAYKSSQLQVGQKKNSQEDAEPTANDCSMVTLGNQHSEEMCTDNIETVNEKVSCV
# JMJD2C inh = inhibitors of human GASC-1 (JMJD2C) demethylase | Q9H3R0 | GST-JMJD2C(1-420) H3K9me3 demethylation, DELFIA europium | inhibition, % at 2.35 µM | 0.069% of 330,000 active | AID 2099;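 active means more than half of a compound's replicate wells show inhibition beyond 50%, single wells judged on their own value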;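 further: signal counts dimethyl H3K9 product captured on neutravidin plate; 0% = median of DMSO wells and 100% = 0.3 times that DMSO median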
# MEX-5 binding = C. elegans MEX-5 TCR-2 RNA binding activity. activity score (negative = inhibition of binding), % at 10 µM. Q9XUB2. MEX-5/FITC-TCR2 RNA binding, fluorescence polarization; stronger effect = lower value. 0.38% of 300,000 active;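 active means inhibition past about -25% in most replicates, and total fluorescence under double the plate's negative control median, limit read from the data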;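 further: 0% = DMSO and -100% = 5 µM competing unlabeled TCR2 RNA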
# Granule exo inh = blocks lytic granule exocytosis; TALL-104 LAMP-1 surface exposure, flow cytometry; cells stimulated with thapsigargin and PMA; inhibition, % at 10 µM; 0.66% of 360,000 active;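 active means inhibition above about 55%, limit read from the data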
# VLA-4 inh = inhibition in a human VLA-4 binding assay | P13612 | VLA-4 expressing cells, ligand binding flow cytometry | inhibition, % (about 7 µM as worked out from the volumes in the protocol) | 0.2% of 330,000 active | AID 2557; in the data active means inhibition above about 50%
# V-ATPase pHluor = regulators of yeast V-ATPase proton transport. 0.37% of 350,000 active. AID 504577. response, % at 10 µM. S. cerevisiae, pHLuorin cytosolic pH fluorescence; in the data active means response mostly above about 7.3%, no sharp cut-off; inactive means mostly below about 5.4%; further: actives read high
# Exocytosis CP01 = blocks lytic granule exocytosis | inhibition, % at 10 µM | TALL-104 cells, LAMP-1 externalization, flow cytometry; stimulated with PMA plus thapsigargin | 11% of 1,500 active | shares compounds with Granule exo inh; in the data active means inhibition above about 60%;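 further: 0% = stimulated vehicle wells and 100% = unstimulated wells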
# * = called active by the depositor; / = no result shown. An excerpt weighted towards active compounds, which were near 2.2% of everything screened.
SMILES,HTR2A ag,JMJD2C inh,MEX-5 binding,Granule exo inh,VLA-4 inh,V-ATPase pHluor,Exocytosis CP01
Cc1cc(O)c(-c2cc(O)c(C)cc2O)cc1O,-5.3,22.2,-79.8*,102.3*,25.6,1.2,22.8
N#CC1(NC(=O)CN2C(=O)NC(Cc3c[nH]c4ccccc34)C2=O)CCCCC1 (stereo not given),3.3,0.9,/,-4.8,2.8,3.0,/
COC(=O)c1ccc(N2CCN(c3ccccc3)CC2)c(NC(=O)C2CC2)c1,0.4,0.1,0.9,0.9,4.5,1.9,/
COC(=O)C1=C(C(=O)OC)[C@@H]2Nc3ccccc3[C@@]23C[C@@H](C(=O)OC)N(C(=O)CC(C)C)C3=N1,-1.0,4.8,-0.6,-4.8,6.2,-3.9,/
COc1cc(/C=C2\S/C(=N/S(=O)(=O)Cc3ccccc3)NC2=O)c([N+](=O)[O-])cc1OC,-4.7,-7.7,0.4,-3.7,0.4,-3.3,/
CCC(C(=O)n1cccc1C#N)c1ccccc1C (stereo not given),2.7,-3.5,/,70.0*,0.0,-0.4,-5.1
Oc1ccc(C[C@H]2CNC(=S)N2C[C@H]2CCCN2C[C@H](Cc2ccccc2)N2C[C@H](Cc3ccccc3)N(CC3CCCCC3)C2=S)cc1,-3.9,/,/,7.4,/,/,/
CC(=O)CCc1oc2c([N+](=O)[O-])cccc2c1-c1ccc(C)o1,-4.5,-15.2,-0.9,71.6*,-20.3,4.6,-4.8
COc1ccc2[nH]c3c(N4CCc5ccccc5C4)ncnc3c2c1,-6.6,20.5,-1.5,99.4*,17.0,-1.2,101.7*
CSc1scc2c1-c1nc(SCC(=O)C(C)(C)C)ncc1CC2,0.8,7.1,-1.0,73.8*,25.1,-0.6,-11.2
Cc1cc(CNC(=O)COc2ccc([N+](=O)[O-])cc2)c2ccccc2n1,1.1,-2.5,1.6,60.2*,2.4,2.0,-14.0
CCOC(=O)C1(CCOc2ccccc2)CCN(Cc2ccc3c(c2)OCCO3)CC1,-7.1,-5.2,-0.7,82.7*,9.5,-4.4,-3.1
Cn1cc(S(=O)(=O)NC[C@H]2O[C@@H](n3ccc(=O)[nH]c3=O)[C@H](O)[C@@H]2O)cn1,-0.8,/,/,-5.9,/,1.2,/
Cc1ccc(C)c(NC(=O)COC(=O)c2cccc(S(=O)(=O)N3CCCC3)c2)c1,-3.0,/,/,-0.9,/,-1.8,/
O=C(CSc1ncnc2nc[nH]c12)Nc1nnc(SCc2ccc(Cl)c(Cl)c2)s1,-2.8,0.0,-7.8,0.7,-13.4,3.3,/
Cc1cc2nc(-c3ccco3)c(Cc3cccc(Cl)c3)n2c(C)c1Br,-7.7,/,/,73.4*,/,/,2.1
Oc1ccc2sc(-c3ccccc3O)c(-c3ccc(OCCN4CCCCC4)cc3)c2c1,-4.9,/,/,35.8,/,/,/
CC(C)(C)c1ccc(C(=O)NCCN2CCOCC2)cc1,-4.2,3.4,/,-7.6,8.3,-0.3,/
C=CCc1ccc(OCC(O)CN2CCC(Cc3ccccc3)CC2)c(OC)c1 (stereo not given),-3.5,-5.5,1.0,56.1*,6.1,-7.5,-9.2
CC(=O)c1ccc(N(C(=O)CNC(=O)c2ccco2)C(C(=O)NC2CCCC2)c2cccnc2)cc1 (stereo not given),3.0,5.6,-0.1,-7.0,18.6,2.2,/
c1ccc(CC2CCN(c3ncnc4sccc34)CC2)cc1,-1.1,-21.6,1.2,63.1*,/,-98.4,-10.8
COC(=O)c1ccccc1S(=O)(=O)N1CCC(C(=O)OCC(=O)NCC(F)(F)F)CC1,-1.7,-3.3,1.7,95.5*,11.1,-0.2,-5.9
CCOC(=O)C1Nc2c(cc(C(F)(F)F)cc2[N+](=O)[O-])C2c3ccccc3CC12 (stereo not given),-4.2,9.9,1.9,76.4*,-8.3,-2.1,-12.6
Cc1cc(N2CCN(c3cccc(C(F)(F)F)c3)CC2)n2nc(C)nc2n1,-1.9,0.2,-0.5,2.2,4.4,-2.5,/
C/C(=C\C(=O)OCCCCCCCCC(=O)O)C[C@@H]1OC[C@H](C[C@@H]2O[C@H]2[C@@H](C)[C@H](C)O)[C@@H](O)[C@H]1O,-3.4,-9.7,-2.6,-0.9,25.2,5.8,/
SMILES,HTR2A ag,JMJD2C inh,MEX-5 binding,Granule exo inh,VLA-4 inh,V-ATPase pHluor,Exocytosis CP01
CCOc1ccccc1NC(=O)c1cc(S(=O)(=O)NCc2ccco2)ccc1F,-6.2,0.4,1.4,103.7*,1.5,3.4,-12.7
Cc1c([C@@H]2C[C@H]3CN(Cc4cccc(Cl)c4)C(=O)[C@]34CCCN24)cnn1C,1.9,-5.4,1.6,78.5*,26.6,2.5,-3.0
O=C(O)Cc1sc(=O)[nH]c1O,-4.3,/,/,97.3*,/,-0.7,-14.0
Cc1cc(C)c2c(n1)SCC(=O)N2CC(=O)Nc1cc(F)ccc1F,-0.2,-5.4,0.6,-0.5,-20.0,-2.8,/
CC(=O)Nc1cc(-c2ccccc2F)cn2c(-c3ccccc3)cnc12,-7.0,/,/,79.2*,/,/,94.1*
Clc1ccc2nc(N3CCNCC3)nc(-c3ccccc3)c2c1,0.5,-5.8,0.0,86.5*,26.4,-5.9,58.8
CCC(=C(c1ccc(OC)cc1)c1ccc(OC)cc1)c1cn(CC(O)CN2CCN(C)CC2)c2ccccc12 (stereo not given),-3.9,-5.0,/,88.8*,22.5,-2.9,83.1*
CCC1Sc2ccc(S(=O)(=O)N3CCN(c4ccccc4)CC3)cc2NC1=O (stereo not given),-9.5,-2.8,-0.4,70.6*,3.2,-3.7,-11.2
CC1(c2nnc(Cc3ccccc3)o2)CC(c2cccnc2)=NO1 (stereo not given),-3.8,-1.8,2.6,68.1*,/,-0.1,-13.9
O=S(=O)(CC(CN1CCCCC1)N1CCCCC1)c1ccc2ccccc2c1 (stereo not given),-3.0,-9.1,-0.2,68.4*,/,-4.7,7.4
Cc1ccc(Cc2c(-c3ccco3)nc3c(C)cc(Br)cn23)cc1,-12.4,/,/,35.5,/,/,/
CCN(Cc1ccc(OC)c(COC)c1)CC1CCCN(CCc2cccc(F)c2)C1 (stereo not given),-0.2,-15.8,3.0,67.9*,-0.6,-0.2,-11.7
O=C(C1CCCN(c2ncnc3c2nc2n3CCCCC2)C1)N1CCN(c2ccc(Cl)cc2)CC1 (stereo not given),4.7,20.8,0.9,2.5,5.9,-1.0,/
Cc1ccc(S(=O)(=O)NN=C2CCCc3ccccc32)cc1,-2.7,/,/,-5.6,/,-2.7,/
[O-][n+]1nc2ccccc2c2ccccc21,-3.9,/,/,1.9,/,-3.4,/
Cc1ccc(S(=O)(=O)N(C)Cc2ccc(C(=O)N/N=C3\CCCC(=O)C3)cc2)cc1,-0.2,0.3,-3.8,-0.8,-10.2,3.1,/
C[C@@H](c1ccccc1)N1C[C@@H](COCc2ccccc2)Oc2cc(N3CC[C@H](N(C)C)C3)ccc2S1(=O)=O,-3.7,/,/,69.9*,/,/,16.5
Cc1ccc(NC(=O)c2cc(S(=O)(=O)N(C)C)ccc2N2CCCC2)cc1S(=O)(=O)N(C)C,-7.7,-0.1,1.6,9.1,2.1,-6.0,/
